Results: PubChem BioAssay AID2687 (National Center for Advancing Translational Sciences (NCATS), 2010)
Calls of active or inactive are those of the source.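 How the source made its calls: active means potency half-maximal inhibitory concentration below 100 µM; inconclusive means dose-dependent response but potency above 100 µM; inactive means the rest.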

Molecular target: Lysine-specific demethylase 4E (Homo sapiens) (UniProt B2RXH2)
Assay: AlphaScreen Assay for Inhibitors of Human Jumonji Domain Containing 2E (JMJD2E)
Conditions: recombinant JMJD2E, H3K9me3 peptide demethylation
Source text: The fine interplay among methylation states of several lysine residues on the tails of histone proteins is a major determinant of the transcriptional state of the associated DNA coding regions and is commonly referred to as the histone code. Histone lysine demethylases catalyze the removal of methyl groups from methylated lysine sidechains on histones H3 and H4, thus antagonizing the reactions catalyzed by histone lysine methyltransferases. […] In search for novel inhibitors of JMJD2E demethylase, a member of the largest set of histone demethylases belonging to the Fe(II) and 2-oxoglutarate oxygenase (2OG) superfamily, we performed a quantitative high-throughput screen (Inglese 2006). See AID 2147 for details on the primary screen. The assay here is a secondary AlphaScreen screen used to validate follow-up compounds. References: Inglese, J., Auld, D., Jadhav, A., Johnson, R., Simeonov, A., Yasgar, A., Zheng, W. and Austin, C. […]
Assay Buffer: 50 mM HEPES pH7.5, 0.01% Tween-20, 0.1% BSA (Cohn Fraction V; Sigma A7030) Peptide: biotin-[…](me3/2)STGGKA Antibody: Abcam Ab1220, Anti-H3K9Me2 Final concentration of components in enzyme reaction: JMJD2E 5 nM, Peptide 30 nM, […] L-Ascorbic Acid, […], DMSO 0.1% Alphascreen beads made up in the dark in assay buffer and pre-incubated for 1 hour in the dark. […] Read plate on BMG Labtech Pherastar FS

Sequence of Lysine-specific demethylase 4E (Homo sapiens) (B2RXH2 1-337 limits assumed): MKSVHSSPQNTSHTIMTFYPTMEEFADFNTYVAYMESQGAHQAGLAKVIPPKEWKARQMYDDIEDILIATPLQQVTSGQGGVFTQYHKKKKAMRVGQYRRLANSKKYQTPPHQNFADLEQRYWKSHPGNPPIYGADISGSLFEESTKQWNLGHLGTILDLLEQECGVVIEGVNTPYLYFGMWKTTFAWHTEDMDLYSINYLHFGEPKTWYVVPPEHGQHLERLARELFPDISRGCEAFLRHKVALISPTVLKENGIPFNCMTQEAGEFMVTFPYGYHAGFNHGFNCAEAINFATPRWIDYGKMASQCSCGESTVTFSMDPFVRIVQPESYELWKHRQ

Row | SMILES | Potency
1 | Oc1ccc(CNc2cccc(F)c2)c2cccnc12 | 1490 nM (active)
2 | O=S(=O)(Nc1ccc(O)c2ncccc12)c1ccccc1F | 435 nM (active)
